Most compounds without a hit are left out; they make up all but 2.4% or so of the library.
D2 ag-1 – agonists of human D2 dopamine receptor | P14416 | HEK293 T-REx D2 cells, calcium flux agonist mode | activation, % at 2 µM | 340,000 compounds, 0.53% hits;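 active means activation over 3 SD above normal in the single-dose calcium agonist read, cut at about 30% in these data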; further: 0% is about no effect
Target sequence (P14416 whole entry, looked up): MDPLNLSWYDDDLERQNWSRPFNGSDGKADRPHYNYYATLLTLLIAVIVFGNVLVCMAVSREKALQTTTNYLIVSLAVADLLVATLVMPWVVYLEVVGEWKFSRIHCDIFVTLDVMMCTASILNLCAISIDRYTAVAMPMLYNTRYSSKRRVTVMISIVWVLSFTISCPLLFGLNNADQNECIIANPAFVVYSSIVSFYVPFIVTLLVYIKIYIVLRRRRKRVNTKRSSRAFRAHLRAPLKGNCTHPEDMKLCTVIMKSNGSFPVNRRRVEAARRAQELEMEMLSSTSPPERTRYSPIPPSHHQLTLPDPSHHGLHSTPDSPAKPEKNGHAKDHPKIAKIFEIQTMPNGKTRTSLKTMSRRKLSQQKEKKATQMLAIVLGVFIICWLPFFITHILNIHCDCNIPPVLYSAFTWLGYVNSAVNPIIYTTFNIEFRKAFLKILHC
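In this primary screen, compounds producing a positive calcium signal within 180 s of addition to tetracycline-induced, force-coupled HEK293 Trex D2 cells are flagged; cells are dye-loaded with a no-wash calcium kit beforehand.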
D2 PAM-1 – positively modulates the human D2 dopamine receptor allosterically | P14416 | HEK293 T-REx D2, calcium flux, EC20 dopamine potentiation | potentiation, % at 10 µM | 340,000 compounds, 0.34% hits | AID 485347;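 active means potentiation over 3 SD above the plate norm, cut at about 30% in these data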; further: 0% is about no effect
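Potentiation of an EC20 dopamine calcium response is measured in a force-coupled, tetracycline-inducible Hek293 Trex D2 line. Compound-only kinetic reads over 180 s flag agonists before dopamine addition.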
B2AR arrestin – recruits beta-arrestin to the human beta2-adrenergic receptor | Potency, µM (titrated, usually from 46.1 µM), for inactives: at the highest dose activation, hits mostly activators | beta-arrestin recruitment to beta2AR, cell-based reporter | AID 492947 | P07550 | 330,000 compounds, 0.02% hits; active means well fitted activation curve with a large enough effect; inconclusive means small, poorly fitted or top-dose-only effect;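 further: potency means the concentration at half of the fitted maximal effect; 0% = DMSO controls and full agonism = EC100 isoproterenol or metaproterenol; nearly all actives have a fitted effect of over 65% in size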
D2 PAM-2 – positive allosteric modulators of human D2 dopamine receptor; AID 624464; potentiation, % (concentration not given with the values); 360,000 compounds, 0.23% hits; DiscoveRx D2 beta-arrestin cells, luminescence, 90 min; 100% = 57 uM dopamine signal; in the data active means potentiation above about 50%; inconclusive means mostly about 30% to 49%
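PathHunter beta-arrestin assay in DiscoveRx D2 cells. Compounds were added with an EC20 of dopamine (50 nM final) for 90 min at 37 deg C. Luminescence was read 1 h after detection reagent, with 57 uM dopamine as the EC100 control.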
D2 antagonist – antagonizes the human D2 dopamine receptor; P14416; HEK293 TREx D2 cells, calcium flux, dopamine EC80; inhibition, % at 10 µM; 340,000 compounds, 2% hits; AID 485344; in the data active means inhibition above about 30%; inactive means below that, where a call was filed; further: 0% is about no effect
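In this primary screen, negative modulation is detected by tracking calcium flux after an EC80 dopamine challenge in inducible HEK293 T-REx D2 cells preexposed to test compound for 180 s.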
D2 ag-2 – human D2 receptor agonism in beta-arrestin assay. P14416. DiscoveRx PathHunter D2 beta-arrestin, luminescence, 90 min; 100% = 57 uM dopamine signal. activation, % (concentration not given with the values). 360,000 compounds, 0.084% hits. AID 624465; in the data active means activation above about 40%; inconclusive means between about 15% and that limit
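DiscoveRx PathHunter D2 beta-arrestin cells (2,100/well) attached overnight, then compound-stimulated 90 min at 37 C in HBSS/10 mM HEPES/0.1% Tween-20 buffer; beta-galactosidase complementation read by luminescence after 1 h at ambient temperature. Dopamine 57 uM final (EC100) as control.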
* = called active by the depositor; ? = inconclusive; · = no result given.

SMILES	D2 ag-1	D2 PAM-1	B2AR arrestin	D2 PAM-2	D2 antagonist	D2 ag-2
CCOc1cc(C)c(Cl)cc1S(=O)(=O)N(C)C	0	7	0%	-3	49*	0
CCOC(=O)/C=C/C(=O)Nc1ccc(S(=O)(=O)N2CCCCCC2)cc1	0	13	-1%	-5	31*	-3
COc1ccc(CCN2C(=O)c3[nH]nc(-c4ccccc4O)c3C2c2cccc(OC)c2)cc1 (stereo not drawn)	-1	1	·	·	·	·
CC(C)CNC(=S)Nc1ccccc1F	-1	34*	-1%	-11	-3	-3
CC(=O)Nc1cc(-c2cccc(C(=O)NCCN(C)C)c2)cn2c(-c3cccc(C(F)(F)F)c3)cnc12	·	·	·	-7	·	6
COc1ccc(C2CCCN2C(=O)c2cccs2)cc1 (stereo not drawn)	0	-14	0%	-8	78*	-5
COc1ccc(CCNC(=O)COC(=O)c2cccs2)cc1	-1	-2	-2%	-8	37*	-1
Cc1ccc(S(=O)(=O)N(C)C)cc1NC(=S)NC12CC3CC(CC(C3)C1)C2	0	-24	0%	-8	78*	-3
Cc1cc(NC(=O)CN2C(=O)N(C)C3(CCCCC3)C2=O)ccc1Br	1	-12	0%	0	33*	-2
COc1ccc(-c2cc(C(=O)Nc3cc(OC)c(OC)c(OC)c3)no2)cc1OC	0	-4	0%	-8	10	0
CCCc1nnc(-c2cc(OC)c(OC)c(OC)c2)o1	-1	9	0%	12	30*	-3
O=C1NC(=S)NC1Cc1ccc(O)cc1 (stereo not drawn)	·	·	·	-13	·	-7
O=C(NC1CCCCCCC1)c1cccnc1	0	-2	-1%	-16	-1	-3
CCOc1ccc(S(=O)(=O)Nc2ccc3c(c2)N(C(C)=O)CCC3)cc1	1	1	·	·	·	·
COc1cccc(-n2c(SCC(=O)NCc3ccco3)nnc2-c2c[nH]c3ccccc23)c1	-2	-11	0%	4	48*	2
CC(=O)c1sc(NC(=O)c2cc(S(=O)(=O)N3CCOCC3)ccc2F)nc1C	0	-1	-1%	3	11	4
CCCNC(=O)C1(C)CCCN(Cc2cccc(Oc3ccccc3)c2)C1 (stereo not drawn)	·	·	·	-12	·	-5
Brc1cc2c(cc1C1Nc3ccccc3C3C=CCC31)OCO2 (stereo not drawn)	0	-2	-1%	-4	6	0
Cc1cc(=O)n(CCO)c(O)c1C#N	0	8	-1%	52*	-15	11
CC(C)CN1CCN(Cc2cccn2-c2cccnc2)CC1CCO (stereo not drawn)	0	12	0%	-1	6	3
O=c1cc(-c2ccco2)oc2c1ccc1ccccc12	1	-2	-1%	-5	7	-3
Oc1cccc(Nc2nc(N3CCOCC3)nc(N3CCOCC3)n2)c1	1	-4	-1%	5	36*	3
COc1cccc(/C=N/n2c(COc3ccccc3)n[nH]c2=S)c1O	0	6	0%	-8	0	1
CC(C)(C)c1ccc(CNC(=O)c2ccc3c(c2)NC(=O)CO3)cc1	1	17	0%	-6	12	-6
O=c1c2ccccc2n2nnnc2n1-c1ccccc1	1	32*	·	-8	13	-2
SMILES	D2 ag-1	D2 PAM-1	B2AR arrestin	D2 PAM-2	D2 antagonist	D2 ag-2
CC1(C)CC(=O)C(C(C2=C(O)CC(C)(C)CC2=O)c2ccc([N+](=O)[O-])cc2)C(=O)C1 (stereo not drawn)	0	3	0%	-8	33*	0
COc1cc(C(=O)OCCn2c(=O)c3c(ncn3CCN(C)C)n(C)c2=O)cc(OC)c1OC	-2	5	0%	-11	34*	-2
Cc1ccc(S(=O)(=O)N(C)C)cc1NC(=O)CN1CCCC1	0	-27	0%	-22	-21	3
Cc1cccc(Nc2nc(N)c([N+](=O)[O-])c(N3CCN(C)CC3)n2)c1	-1	-30	0%	-35	55*	-5
FC(F)(F)c1ccc(N2CCN(c3cc(-c4ccccc4)nc4ncnn34)CC2)nc1	0	-3	0%	-3	-13	3
C[C@@H]1[C@H](c2ccccc2)Oc2ccc(Cl)cc2S(=O)(=O)N1CC1CCCN1C(=O)OC(C)(C)C (stereo partly drawn)	·	·	·	-2	·	-1
CN(C)C(=O)c1ccc(NC(=O)c2cccc(-n3cnnn3)c2)cc1	·	·	·	-14	·	0
CC1CCc2cc(F)ccc2N1S(=O)(=O)c1ccc(Cl)nc1 (stereo not drawn)	-1	-6	-2%	2	35*	0
Cc1cccc(NC(=O)CCS(=O)(=O)c2ccc3c(c2)NC(=O)CS3)n1	0	-3	-1%	-6	39*	0
COC(=O)c1c(NC(=O)c2ccco2)sc2c1CCC2	-3	30*	0%	5	2	-6
O=c1ccc2cc(S(=O)(=O)NCc3ccc(Br)cc3)ccc2[nH]1	·	-6	·	·	·	·
Cc1ccc(Nc2nc(N)c([N+](=O)[O-])c(N3CCOCC3)n2)cc1C	-2	21	-3%	-6	3	-9
NC(=O)c1nn(CC(=O)Nc2cccc(S(=O)(=O)N3CCCC3)c2)c(=O)c2ccccc12	0	-10	-2%	-3	44*	-1
CCOC(=O)c1c(NC(=S)NCc2ccccc2)sc2c1CCN(C(=O)OCC)C2	0	6	0%	-4	18	-8
COc1ccc(S(=O)(=O)/C(C#N)=C/Nc2ccccc2F)cc1	0	-2	0%	-6	40*	1
CN(C)CCCNCCCCNC(=O)/C=N/O	1	-3	-1%	-12	-6	-3
CCOc1cccc(N)c1	-1	10	16µM*	-3	3	-3
CCCN1CCC(Oc2cccc(C(=O)NCCc3ccccc3)c2)CC1	0	31*	0%	-6	-2	-3
Cc1ccc(N=Cc2c(O)c3ccccc3n(C)c2=O)cc1	1	0	0%	-4	12	2
Cc1ccccc1OCC(O)CN1CCN(C)CC1 (stereo not drawn)	-1	9	0%	-7	-16	-6
COC(=O)C1C(c2ccccc2)C(C(=O)N2CCN(C)CC2)C1c1ccccc1 (stereo not drawn)	0	1	0%	8	33*	-3

Screening results (PubChem BioAssay)
